Here are results for 5 compounds from ChEMBL document CHEMBL5308504, “Tm Shift (DSF) assay results for EUbOPEN Chemogenomics Library” (2023).

The target in this test is T1, Transcription intermediary factor 1-alpha (Homo sapiens) (UniProt O15164).
T1 sequence (whole entry): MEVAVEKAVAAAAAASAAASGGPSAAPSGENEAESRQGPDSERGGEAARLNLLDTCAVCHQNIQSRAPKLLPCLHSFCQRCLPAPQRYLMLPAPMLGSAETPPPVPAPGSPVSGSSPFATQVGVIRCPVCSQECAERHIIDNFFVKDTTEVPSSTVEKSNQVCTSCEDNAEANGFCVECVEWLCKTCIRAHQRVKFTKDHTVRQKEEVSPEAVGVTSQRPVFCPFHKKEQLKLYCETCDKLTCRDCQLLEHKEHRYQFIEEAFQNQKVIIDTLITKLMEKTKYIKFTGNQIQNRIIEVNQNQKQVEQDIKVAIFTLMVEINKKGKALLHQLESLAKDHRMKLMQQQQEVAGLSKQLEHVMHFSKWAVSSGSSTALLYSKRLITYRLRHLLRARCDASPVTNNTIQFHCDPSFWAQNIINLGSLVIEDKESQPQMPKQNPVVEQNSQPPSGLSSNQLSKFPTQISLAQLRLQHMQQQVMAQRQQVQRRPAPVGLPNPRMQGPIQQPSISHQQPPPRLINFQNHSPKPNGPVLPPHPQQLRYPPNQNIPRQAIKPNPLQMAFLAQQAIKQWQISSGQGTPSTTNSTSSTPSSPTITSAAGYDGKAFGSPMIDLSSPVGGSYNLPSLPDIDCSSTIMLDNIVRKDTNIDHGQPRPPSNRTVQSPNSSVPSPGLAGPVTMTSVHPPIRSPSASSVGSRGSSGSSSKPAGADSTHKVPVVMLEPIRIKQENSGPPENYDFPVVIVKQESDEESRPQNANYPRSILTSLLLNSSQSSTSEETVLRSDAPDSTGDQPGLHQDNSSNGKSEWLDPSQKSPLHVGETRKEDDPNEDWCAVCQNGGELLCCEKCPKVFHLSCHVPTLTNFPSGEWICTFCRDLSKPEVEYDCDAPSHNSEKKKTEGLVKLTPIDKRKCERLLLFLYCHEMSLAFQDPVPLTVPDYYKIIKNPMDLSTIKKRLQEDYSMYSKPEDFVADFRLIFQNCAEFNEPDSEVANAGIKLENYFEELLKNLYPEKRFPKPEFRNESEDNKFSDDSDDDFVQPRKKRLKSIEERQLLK
As to conditions: Compound concentration 20.0 uM, Protein concentration 2.0 uM, Result type QC Liability.
With `Cc1cc2c(ncn2C2(C)CN(C(=O)c3ccn(CC4CCN([C@H]5C=CCCCC5)CC4)c3)C2)c(N)n1`, the shift in melting temperature (ΔTm) – broadly, the shift of the melting midpoint relative to a reference – is -2.7 °C.

As for `CCOC(=O)/N=C(\N)c1ccc(OCc2cccc(COc3ccc(C(C)(C)c4ccc(OC(=O)OCC)cc4)cc3)c2)cc1`, the shift in melting temperature (ΔTm) was -0.45 °C.

In the case of `N#Cc1c(SCc2csc(-c3ccc(Cl)cc3)n2)nc(N2CCCC2)c(C#N)c1-c1ccc(OCCO)cc1`, the ΔTm came out at 0.42 °C.

For the compound `NCC1CCC(CNc2nc(NCc3ccccc3OC(F)(F)F)ncc2[N+](=O)[O-])CC1` (stereo not given), the ΔTm was -1.36 °C.

On to `COc1cc2nc([C@@H]3CCCS(=O)(=O)C3)n(C)c2cc1NC(=O)c1cccc(C(C)(F)F)n1`, for which the thermal shift (ΔTm) is 0.7 °C.
